# Reference: PubChem BioAssay AID1159580 (chemical genetic matrix, 2015)
# In all, about 5,500 compounds went through this assay and about 2,000 (36%) were called active. Not shown: some 18% with an inconclusive outcome. Some of the results follow. A number with no mark means an inactive call. No stated cut-off is given here; in the data, active means normalized growth mostly below about 0.91 (no sharp cut-off); inconclusive means no clear call, values can overlap the other calls; inactive means mostly above about 0.92.
# Experiment: chemical genetic growth profiling, strain panel (AID 1159580);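 further: tested at 20 µM; growth read once vehicle control cultures reached saturation at 30 °C; 1 = growth at the plate median or of vehicle wells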
# Conditions: growth OD
compound,measurement,setting,value
C1N2CN3CN1CN(C2)C3,normalized growth,"S. cerevisiae deletion strains, locus YJR075W, strain HOC1, stronger effect = lower value",0.986
same,normalized growth,"S. cerevisiae deletion strains, locus YKL009W, strain mrt4, stronger effect = lower value",0.834 (active)
same,normalized growth,"S. cerevisiae deletion strains, locus YKL068W, stronger effect = lower value",0.976
same,normalized growth,"S. cerevisiae deletion strains, locus YKL085W, strain MDH1 (second series), stronger effect = lower value",0.987
same,normalized growth,"S. cerevisiae deletion strains, locus YKL085W, strain MDH1, stronger effect = lower value",0.987
same,normalized growth,"S. cerevisiae deletion strains, locus YKL160W, strain elf1, stronger effect = lower value",0.973
same,normalized growth,"S. cerevisiae deletion strains, locus YKL190W, strain CNB1, stronger effect = lower value",0.98
same,normalized growth,"S. cerevisiae deletion strains, locus YKR001C, strain vps1, stronger effect = lower value",0.965
same,normalized growth,"S. cerevisiae deletion strains, locus YKR026C, strain gcn3, stronger effect = lower value",0.997
same,normalized growth,"S. cerevisiae deletion strains, locus YKR091W, strain srl3, stronger effect = lower value",0.985
same,normalized growth,"S. cerevisiae deletion strains, locus YLL001W, strain dnm1, stronger effect = lower value",0.93
same,normalized growth,"S. cerevisiae deletion strains, locus YLL026W, stronger effect = lower value",0.993
same,normalized growth,"S. cerevisiae deletion strains, locus YLL041C, strain sdh2, stronger effect = lower value",0.983
same,normalized growth,"S. cerevisiae deletion strains, locus YLR027C, strain aat2, stronger effect = lower value",0.996
same,normalized growth,"S. cerevisiae deletion strains, locus YLR039C, strain RIC1, stronger effect = lower value",0.899
same,normalized growth,"S. cerevisiae deletion strains, locus YLR058C, strain SHM2, stronger effect = lower value",0.976
same,normalized growth,"S. cerevisiae deletion strains, locus YLR102C, strain apc9, stronger effect = lower value",0.968
same,normalized growth,"S. cerevisiae deletion strains, locus YLR113W, strain HOG1, stronger effect = lower value",0.906
same,normalized growth,"S. cerevisiae deletion strains, locus YLR221C, strain rsa3, stronger effect = lower value",0.965
same,normalized growth,"S. cerevisiae deletion strains, locus YLR258W, strain gsy2, stronger effect = lower value",0.994
same,normalized growth,"S. cerevisiae deletion strains, locus YLR262C, strain YPT6 (second series), stronger effect = lower value",0.959
same,normalized growth,"S. cerevisiae deletion strains, locus YLR262C, strain YPT6, stronger effect = lower value",0.889
same,normalized growth,"S. cerevisiae deletion strains, locus YLR268W, strain sec22, stronger effect = lower value",0.957
same,normalized growth,"S. cerevisiae deletion strains, locus YLR320W, strain mms22, stronger effect = lower value",0.961
same,normalized growth,"S. cerevisiae deletion strains, locus YLR330W, strain CHS5, stronger effect = lower value",0.985
same,normalized growth,"S. cerevisiae deletion strains, locus YLR342W, strain FKS1 (second series), stronger effect = lower value",0.991
same,normalized growth,"S. cerevisiae deletion strains, locus YLR342W, strain FKS1, stronger effect = lower value",0.982
same,normalized growth,"S. cerevisiae deletion strains, locus YLR357W, strain rsc2, stronger effect = lower value",0.971
same,normalized growth,"S. cerevisiae deletion strains, locus YLR370C, strain arc18, stronger effect = lower value",0.988
same,normalized growth,"S. cerevisiae deletion strains, locus YLR371W, strain rom2, stronger effect = lower value",0.98
same,normalized growth,"S. cerevisiae deletion strains, locus YLR384C, strain iki3, stronger effect = lower value",0.989
same,normalized growth,"S. cerevisiae deletion strains, locus YLR418C, strain cdc73, stronger effect = lower value",0.934
same,normalized growth,"S. cerevisiae deletion strains, locus YML016C, strain PPZ1, stronger effect = lower value",0.983
same,normalized growth,"S. cerevisiae deletion strains, locus YML032C, strain rad52, stronger effect = lower value",0.932
same,normalized growth,"S. cerevisiae deletion strains, locus YML120C, strain ndi1, stronger effect = lower value",0.967
same,normalized growth,"S. cerevisiae deletion strains, locus YML124C, strain tub3, stronger effect = lower value",0.982
same,normalized growth,"S. cerevisiae deletion strains, locus YMR058W, strain fet3, stronger effect = lower value",0.998
same,normalized growth,"S. cerevisiae deletion strains, locus YMR078C, strain ctf18, stronger effect = lower value",0.947
same,normalized growth,"S. cerevisiae deletion strains, locus YMR125W, strain sto1, stronger effect = lower value",0.975
same,normalized growth,"S. cerevisiae deletion strains, locus YMR129W, stronger effect = lower value",0.992
same,normalized growth,"S. cerevisiae deletion strains, locus YMR205C, strain PFK2, stronger effect = lower value",0.959
same,normalized growth,"S. cerevisiae deletion strains, locus YMR223W, strain ubp8, stronger effect = lower value",0.966
same,normalized growth,"S. cerevisiae deletion strains, locus YMR231W, strain pep5, stronger effect = lower value",0.992
same,normalized growth,"S. cerevisiae deletion strains, locus YMR263W, strain SAP30, stronger effect = lower value",0.97
same,normalized growth,"S. cerevisiae deletion strains, locus YMR307W, strain GAS1, stronger effect = lower value",0.994
same,normalized growth,"S. cerevisiae deletion strains, locus YNL067W, strain RPL9B, stronger effect = lower value",0.966
same,normalized growth,"S. cerevisiae deletion strains, locus YNL071W, strain lat1, stronger effect = lower value",0.973
same,normalized growth,"S. cerevisiae deletion strains, locus YNL128W, strain TEP1, stronger effect = lower value",0.981
same,normalized growth,"S. cerevisiae deletion strains, locus YNL153C, strain GIM3, stronger effect = lower value",0.968
same,normalized growth,"S. cerevisiae deletion strains, locus YNL183C, strain NPR1, stronger effect = lower value",0.972
same,normalized growth,"S. cerevisiae deletion strains, locus YNL209W, strain ssb2, stronger effect = lower value",0.986
same,normalized growth,"S. cerevisiae deletion strains, locus YNL233W, strain BNI4, stronger effect = lower value",0.99
same,normalized growth,"S. cerevisiae deletion strains, locus YNL248C, strain rpa49, stronger effect = lower value",0.982
same,normalized growth,"S. cerevisiae deletion strains, locus YNL250W, strain rad50, stronger effect = lower value",0.834 (active)
same,normalized growth,"S. cerevisiae deletion strains, locus YNL271C, strain bni1, stronger effect = lower value",0.959
same,normalized growth,"S. cerevisiae deletion strains, locus YNL298W, strain CLA4, stronger effect = lower value",0.923
same,normalized growth,"S. cerevisiae deletion strains, locus YNL307C, strain MCK1, stronger effect = lower value",0.989
same,normalized growth,"S. cerevisiae deletion strains, locus YNL322C, strain KRE1 (second series), stronger effect = lower value",0.983
same,normalized growth,"S. cerevisiae deletion strains, locus YNL322C, strain KRE1, stronger effect = lower value",0.982
same,normalized growth,"S. cerevisiae deletion strains, locus YNR049C, strain mso1, stronger effect = lower value",0.994
same,normalized growth,"S. cerevisiae deletion strains, locus YNR052C, strain pop2, stronger effect = lower value",0.956
same,normalized growth,"S. cerevisiae deletion strains, locus YOL006C, strain TOP1, stronger effect = lower value",0.931
same,normalized growth,"S. cerevisiae deletion strains, locus YOL012C, strain htz1",1.62
same,normalized growth,"S. cerevisiae deletion strains, locus YOL147C, strain pex11, stronger effect = lower value",0.98
same,normalized growth,"S. cerevisiae deletion strains, locus YOR001W, strain rrp6, stronger effect = lower value",1.01
same,normalized growth,"S. cerevisiae deletion strains, locus YOR061W, strain CKA2, stronger effect = lower value",0.957
same,normalized growth,"S. cerevisiae deletion strains, locus YOR069W, strain VPS5, stronger effect = lower value",0.998
same,normalized growth,"S. cerevisiae deletion strains, locus YOR070C, strain gyp1, stronger effect = lower value",0.992
same,normalized growth,"S. cerevisiae deletion strains, locus YOR080W, strain dia2, stronger effect = lower value",0.994
same,normalized growth,"S. cerevisiae deletion strains, locus YOR083W, strain WHI5, stronger effect = lower value",0.961
same,normalized growth,"S. cerevisiae deletion strains, locus YOR106W, strain vam3, stronger effect = lower value",0.986
same,normalized growth,"S. cerevisiae deletion strains, locus YOR136W, strain idh2, stronger effect = lower value",0.989
same,normalized growth,"S. cerevisiae deletion strains, locus YOR144C, strain elg1, stronger effect = lower value",0.984
same,normalized growth,"S. cerevisiae deletion strains, locus YOR184W, strain ser1, stronger effect = lower value",1.02
same,normalized growth,"S. cerevisiae deletion strains, locus YOR231W, strain MKK1, stronger effect = lower value",0.794 (active)
same,normalized growth,"S. cerevisiae deletion strains, locus YOR265W, strain rbl2, stronger effect = lower value",0.993
same,normalized growth,"S. cerevisiae deletion strains, locus YOR270C, strain vph1, stronger effect = lower value",0.958
same,normalized growth,"S. cerevisiae deletion strains, locus YOR290C, strain snf2, stronger effect = lower value",0.914
same,normalized growth,"S. cerevisiae deletion strains, locus YOR316C, strain cot1, stronger effect = lower value",0.968
same,normalized growth,"S. cerevisiae deletion strains, locus YPL051W, strain arl3, stronger effect = lower value",0.984
same,normalized growth,"S. cerevisiae deletion strains, locus YPL055C, strain LGE1, stronger effect = lower value",0.977
same,normalized growth,"S. cerevisiae deletion strains, locus YPL078C, strain atp4, stronger effect = lower value",0.965
same,normalized growth,"S. cerevisiae deletion strains, locus YPL106C, strain sse1, stronger effect = lower value",0.967
same,normalized growth,"S. cerevisiae deletion strains, locus YPL240C, strain hsp82, stronger effect = lower value",0.993
same,normalized growth,"S. cerevisiae deletion strains, locus YPL241C, strain CIN2, stronger effect = lower value",1.08 [resistant] (active)
same,normalized growth,"S. cerevisiae deletion strains, locus YPL256C, strain CLN2, stronger effect = lower value",0.948
same,normalized growth,"S. cerevisiae deletion strains, locus YPR119W, strain clb2, stronger effect = lower value",0.983
same,normalized growth,"S. cerevisiae deletion strains, locus YPR141C, strain kar3, stronger effect = lower value",0.95
same,normalized growth,"S. cerevisiae deletion strains, locus YPR163C, strain tif3, stronger effect = lower value",0.984
same,normalized growth,"S. cerevisiae deletion strains, locus YPR167C, strain met16, stronger effect = lower value",0.978
same,normalized growth,"S. cerevisiae deletion strains, strain wtn01, stronger effect = lower value",0.959
same,normalized growth,"S. cerevisiae strains, strain wild type, stronger effect = lower value",0.989
